Measured values published in PubChem BioAssay (NCI).
About 83,000 compounds went through this panel and 20% of them were active in at least one assay; those are over-represented in the sample as a whole.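 Interpretation: 100, growth as untreated; towards 0, rising growth inhibition; 0, no net growth; 0 to -100, cell death. Compounds scoring below 10 were considered active.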 Unmarked numbers belong to inactive results. Activity calls are given as the source filed them.

test system: MDA-MB-468 breast; assay: NCI-60 one-dose screen, 48 h (100 = growth as untreated, 0 = no growth, -100 = all killed); conditions: 10 µM unless noted

Row | Structure (SMILES) | growth
1 | Cc1cc(N2CCOCC2)nc(N(CCNc2ccnc3cc(Cl)ccc23)Cc2ccco2)n1 | 23.5%
2 | Oc1ccc(Br)cc1/C=N/NC(=S)NC12CC3CC(CC(C3)C1)C2 | 46.8%
3 | O=C(c1ccccc1)N(C(=O)c1ccccc1)N1CCCC1 | 108%
4 | O=C(/C=C/c1ccc(F)cc1)c1ccc(NC(=O)N2CCN(c3cc4c(cc3F)c(=O)c(C(=O)O)cn4C3CC3)CC2)cc1 | 68.3%
5 | O=C(/C=C/c1cccc(O)c1)c1cccc(-n2cc(-c3ccc4ccccc4c3)[nH]c2=O)c1 | -79.7% (active)
6 | COc1cc(/C=C/C(=O)c2ccc(F)cc2)ccc1Oc1nc(NCCO)nc(N2CCOCC2)n1 | 77.2%
7 | CSc1nnc(C2=CC(=O)c3ccccc3C2=O)n1-c1ccccc1 | 82.6%
8 | Cc1cc(C(C#N)c2ccc(Cl)cc2)c(Cl)cc1NC(=O)c1cc(I)cc(I)c1O (stereo unspecified) | 58.9%
9 | COc1ccc(C(O)c2cc3c(N)c(C(=O)Nc4ccc(Cl)cc4)sc3nc2C)cc1 (stereo unspecified) | 3.39% (active)
10 | c1cncc(-c2nc3ccccc3[nH]2)c1 | 102%
11 | NC(=O)CSc1oc(-c2ccccc2)nc1S(=O)(=O)c1ccc(Br)cc1 | 73.9%
12 | Cc1ccc2[nH]c3ccccc3c2c1 | 100%
13 | c1ccc2[nH]c(SSc3nc4ncncc4[nH]3)nc2c1 | 11.3%
14 | COc1ccc2c(c1)nc(N)c1c3ccccc3cn21 | 58.5%
15 | C=C1C[C@@]2(C)C(CC[C@]3(C)C2CC=C2C4CC(C)(C)C[C@@H](OC(=O)/C(C)=C\C)[C@]4(C(=O)O)CC[C@]23C)C(C)(C)C1=O (stereo partly specified) | -23.9% (active)
16 | CCc1ccc2c(c1)N(CCO)C1=C(C(=O)OC1)C2c1cccc(Cl)c1 (stereo unspecified) | 20.1%
17 | O=c1cc(N2CCOCC2)oc2c(-c3ccc4c(c3)OCCO4)csc12 | -4.24% (active)
18 | Cc1[nH]c(C(=O)Nc2ccc(C(=O)N3CCN(c4cc5c(cc4F)c(=O)c(C(=O)O)cn5C4CC4)CC3)cc2OC(C)C)c(Cl)c1Cl | 85.9%
19 | CC(C)c1nn(-c2ccccc2)c(N2CCCCC2)c1/C=N/NC(N)=S | 89.6%
20 | CCOC(=O)c1ccc(NC2=C(Cl)C(=O)c3nc(C)ccc3C2=O)cc1 | -24.6% (active)
21 | CC(=O)/C(N=Nc1ccc2oc(=O)ccc2c1)=C(\C)O | 9.38% (active)
22 | CCCOc1ccc2nc(NC(=O)OC)[nH]c2c1 | -3.99% (active)
23 | O=S1(=O)NCCCN1CCNc1nccc(-c2c(-c3cccc(O)c3)nc3sccn23)n1 | 78.8%
24 | COc1cc2c(cc1OC)C(=O)OC2 | 97.1%
25 | Cc1ccccc1[P+](Cc1ccccc1)(c1ccccc1)c1ccccc1 | -14.4% (active)
26 | N/C(=N\C(N)=N\c1nc2ccccc2s1)c1cccc(F)c1 | 92.9% [5 µM]
